The source of these data is PubChem BioAssay (Tox21).

Assay [1] concerns the target Luciferin 4-monooxygenase (Photinus pyralis) (UniProt P08659). Kind of assay: qHTS assay to identify small molecule inhibitors of firefly luciferase (AID 1224835). Further: nearly all actives have a fitted effect of over 25% in size. In short, it runs like this:
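Quantitative HTS format; KM concentrations of both substrates. Purified P. pyralis FLuc activity quantified from luminescence images.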
In general terms: In qHTS, concentration-response curves come from the screen itself.

A short description of assay [2]: qHTS assay to identify small molecule agonists of the constitutive androstane receptor (CAR) signaling pathway - cell viability counter screen (AID 1224836). Further: nearly all actives have a fitted effect of over 45% in size. Further: potency means the concentration at half of the fitted maximal effect. In short, it runs like this:
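Compound titrations (15 concentrations) went onto HepG2-CYP2B6-hCAR cells 4 h after seeding, alongside PK11195 at a final 0.75 uM; a 23 h, 37 C/5% CO2 incubation preceded CellTiter-Fluor viability measurement.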

Assay [3] can be described thus: qHTS assay to identify small molecule antagonists of the constitutive androstane receptor (CAR) signaling pathway - cell viability counter screen (AID 1224837). Further: nearly all actives have a fitted effect of over 45% in size. Further: potency means the concentration at half of the fitted maximal effect. In short, it runs like this: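 Read-out: CellTiter-Fluor fluorescence after 23 hr at 37 C/5% CO2. Cells: HepG2 double-stable for hCAR and CYP2B6-2.2kb. Compounds tested at 15 concentrations in the presence of CITCO, final concentration 50 nM.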

Assay [4] concerns the target Nuclear receptor subfamily 1 group I member 3 (Homo sapiens) (UniProt Q14994). As to the kind of experiment: qHTS assay to identify small molecule antagonists of the constitutive androstane receptor (CAR) signaling pathway (AID 1224838).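 Further: HepG2 cells stably expressing hCAR with CYP2B6 luciferase reporter stimulated by CITCO; nearly all actives have a fitted effect of over 40% in size.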 In short, it runs like this: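 Read-out: ONE-Glo luciferase luminescence after 30 min at room temperature. HepG2-CYP2B6-hCAR double-stable cells, compounds in 15-point titration plus 50 nM CITCO final, 24 h at 37 C/5% CO2.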

The nature of assay [5]: qHTS RealTime-Glo MT Cell Viability Assay in HepG2 cells - 24 hour (AID 1224867). Further: nearly all actives have a fitted effect of over 50% in size. In short, it runs like this: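 Compound treatment began 5 h after plating HepG2 cells (600/well) with NanoLuc luciferase and prosubstrate. Plates stayed at 37 C for 40 h; luminescence was captured at six time points, 0 h through 40 h.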
Assay [6] in a line: A CellTox Green Cytotoxicity Assay to monitor cytotoxicity in HEK293 cells - 0 hour (AID 1224869). Further: nearly all actives have a fitted effect of over 50% in size. In short, it runs like this:
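Read-out: fluorescence of a cell-impermeant cyanine dye staining DNA of dead cells, proportional to cytotoxicity. HEK293, 600 cells/well with reagent, compound (23 nL DMSO) added after 5 h; reads at 0, 8, 16, 24, 32, 40 h.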

For assay [7], the target named is Nuclear receptor subfamily 1 group I member 3 (Homo sapiens) (UniProt Q14994). As to the kind of experiment: qHTS assay to identify small molecule agonists of the constitutive androstane receptor (CAR) signaling pathway (AID 1224839).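 Further: HepG2 cells stably carrying human CAR and a CYP2B6 luciferase reporter; nearly all actives have a fitted effect of over 15% in size.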 In short, it runs like this:
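In this screen, CAR-driven CYP2B6 promoter activity is measured by luminescence in HepG2-CYP2B6-hCAR cells after 24 h with test compounds and 0.75 uM PK11195 (final concentration).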

Assay [8] is described as follows: qHTS assay to identify small molecule antagonists of the estrogen related receptor signaling pathway with the pleiotropic PPARgamma coactivator (PGC) from Tox21 10K library - cell viability counter screen (AID 1224840; active means well fitted cell-killing curve with a large enough effect in the repeat runs, not every such curve was filed as active; further: nearly all actives have a fitted effect of over 40% in size). In a few lines: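 Fluorescence read-out of CellTiter-Fluor viability reagent, added after cells had been exposed to compound in DMSO for 17.5 h at 37 C; 30 min development at 37 C/5% CO2. Cells: PGC/ERR line, 2,000/well.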

In assay [9] the target is Thyrotropin receptor (Homo sapiens) (UniProt P16473). Kind of assay: qHTS assay to identify small molecule agonists of the thyroid stimulating hormone receptor (TSHR) signaling pathway (AID 1224843; calls by dose curve; further: nearly all actives have a fitted effect of over 45% in size). In short, it runs like this:
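Using 15 concentrations per compound in triplicate, cAMP production was monitored in TSHR-HEK293 cells after 30 min compound incubation at RT; HTRF reagents followed, with fluorescence intensity recorded after 1 h.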

A short description of assay [10]: qHTS assay to identify small molecule agonists of the hypoxia (HIF-1) signaling pathway - cell viability counter screen (AID 1224844; calls by dose curve; further: nearly all actives have a fitted effect of over 50% in size). In a few lines: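 CellTiter-Glo luminescence read-out, 30 min RT, taken in the same wells as the beta-lactamase HRE reporter assay; HRE-bla ME-180 cells, 0.5% dialyzed FBS, 17 hr compound treatment at 37C, 5% CO2.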
The nature of assay [11]: qHTS assay to identify small molecule agonists of H2AX (AID 1224845; active means well fitted activation curve with a large enough effect in the signal ratio in the repeat runs, not every such curve was filed as active; the % refers to the signal ratio). In short, it runs like this: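 Wild-type CHO-K1 cells plated overnight, then exposed 3 hr at 37C to compounds at 15 concentrations (0.76% DMSO). Lysed, then HTRF anti-pH2AX(S139)-cryptate/anti-H2AX-d2 detection after 24 hr at room temperature; emissions 665 and 620 nm.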
Assay [12] can be described thus: qHTS assay to identify small molecule agonists of the hypoxia (HIF-1) signaling pathway (AID 1224846; active means well fitted activation curve with a large enough effect in the signal ratio in the repeat runs, not every such curve was filed as active; the % refers to the signal ratio). In a few lines:
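Beta-lactamase FRET read-out (CCF4-AM substrate) from ME-180 cells carrying an HRE-driven bla reporter, after 17 hrs compound exposure at 37C/5% CO2. Cells were seeded at 2,000 per well in 0.5% dialyzed FBS medium and preincubated 5 hrs.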

The nature of assay [13]: qHTS assay to identify small molecule agonists of H2AX - cell viability counter screen (AID 1224847; calls by dose curve; further: nearly all actives have a fitted effect of over 30% in size; further: potency means the concentration at half of the fitted maximal effect). In short, it runs like this: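 Read-out: CellTiter-Glo luminescence, 30 min RT. Cells: wild-type CHO-K1, 1000/well, 10% FBS, plated overnight at 37C. Treatment: 15 concentrations, 3 hr, 37C, 0.76% DMSO.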
Assay [14] can be described thus: qHTS RealTime-Glo MT Cell Viability Assay in HEK293 cells - 32 hour (AID 1224868). Further: nearly all actives have a fitted effect of over 50% in size. Further: potency means the concentration at half of the fitted maximal effect. In short, it runs like this:
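Quantitative high-throughput screen of the Tox21 10K library in HEK293: cells and RealTime-Glo reagents plated together, compound added at 5 h, luminescence monitored through 40 h at 37 C.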

Assay [15] is described as follows: qHTS assay to identify small molecule antagonists of the estrogen related receptor signaling pathway with the pleiotropic PPARgamma coactivator (PGC) from Tox21 10K library (AID 1224841; call rule not given here; further: potency means the concentration at half of the fitted maximal effect). In a few lines: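 Luminescence read-out (One-Glo luciferase reagent, 30 min at room temperature) from PGC/ERR cells exposed to DMSO-dissolved test compounds for 18 h at 37 C; cells, 2,000 per well, had been preincubated 6 h before compound transfer.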

Assay [16] can be described thus: qHTS assay to identify small molecule agonists of the estrogen related receptor signaling pathway with the pleiotropic PPARgamma coactivator (PGC) from Tox21 10K library (AID 1224842). Further: nearly all actives have a fitted effect of over 15% in size. In a few lines:
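PGC/ERR reporter cells (NTP line) were seeded 2,000 per well, rested 6 h at 37 C/5% CO2, then pin-dosed with compounds in DMSO for 18 h at 37 C; luciferase read by One-Glo luminescence after 30 min at room temperature.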

Assay [17] is described as follows: qHTS assay to identify small molecule antagonists of the estrogen related receptor (ERR) signaling pathway from Tox21 library (AID 1224848). Further: nearly all actives have a fitted effect of over 50% in size. Further: potency means the concentration at half of the fitted maximal effect. In a few lines: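 Tox21 10K compounds in DMSO tested for ERR pathway antagonism in NTP's ERR cell line; 18 h, 37 C exposure; ONE-Glo luminescence.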
Assay [18] is described as follows: qHTS assay to identify small molecule agonists of the estrogen related receptor (ERR) signaling pathway from Tox21 library (AID 1224849; calls by dose curve; further: nearly all actives have a fitted effect of over 15% in size). As to conditions: ERR reporter cell line, ONE-Glo luciferase, 18 h; at 92.4 µM (top of the series) unless noted. In a few lines:
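Luminescence readout (ONE-Glo, 30 min RT) after 18 h compound exposure at 37 C of NTP-supplied ERR reporter cells; cells were plated 6 h before compound addition by pin tool.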

Values without a mark were called inactive. Results filed as inconclusive are left out. Activity calls are given as the source filed them. Unless noted, the call rests on the fitted dose curve; in most records, active means well fitted curve in the direction sought with a large enough effect in the repeat runs; inconclusive means weak or mixed curves; inactive means no such curve, though single readings can be large; an effect the other way counts as inactive or inconclusive.
On the % scale 0 is the no-effect control and ±100 the full control effect.

Sequence of Luciferin 4-monooxygenase (Photinus pyralis) (P08659 whole entry, looked up): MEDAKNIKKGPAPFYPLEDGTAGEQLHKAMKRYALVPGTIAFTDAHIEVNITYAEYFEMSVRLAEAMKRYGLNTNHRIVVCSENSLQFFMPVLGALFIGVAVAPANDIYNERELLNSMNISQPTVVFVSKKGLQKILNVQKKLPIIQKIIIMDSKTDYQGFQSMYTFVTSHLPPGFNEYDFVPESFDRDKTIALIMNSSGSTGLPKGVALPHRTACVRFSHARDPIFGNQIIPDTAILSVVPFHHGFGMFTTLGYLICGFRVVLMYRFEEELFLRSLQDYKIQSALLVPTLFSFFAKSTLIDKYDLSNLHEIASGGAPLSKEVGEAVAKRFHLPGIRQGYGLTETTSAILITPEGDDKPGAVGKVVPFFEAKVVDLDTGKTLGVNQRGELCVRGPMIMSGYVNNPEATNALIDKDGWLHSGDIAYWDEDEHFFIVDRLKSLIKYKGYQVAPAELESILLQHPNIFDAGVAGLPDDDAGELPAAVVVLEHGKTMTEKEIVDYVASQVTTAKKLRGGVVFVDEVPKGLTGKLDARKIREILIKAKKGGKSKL
Sequence of Nuclear receptor subfamily 1 group I member 3 (Homo sapiens) (Q14994 whole entry, looked up): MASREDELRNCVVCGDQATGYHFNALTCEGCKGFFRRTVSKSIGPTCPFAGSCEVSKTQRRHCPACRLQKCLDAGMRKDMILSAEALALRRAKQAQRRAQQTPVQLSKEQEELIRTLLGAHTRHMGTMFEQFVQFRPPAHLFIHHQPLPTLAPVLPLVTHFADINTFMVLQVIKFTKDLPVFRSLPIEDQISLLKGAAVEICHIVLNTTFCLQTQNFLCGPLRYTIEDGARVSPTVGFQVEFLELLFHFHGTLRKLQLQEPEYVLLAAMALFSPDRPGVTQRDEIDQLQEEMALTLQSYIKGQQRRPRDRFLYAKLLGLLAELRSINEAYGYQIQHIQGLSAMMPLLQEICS
Sequence of Thyrotropin receptor (Homo sapiens) (P16473 whole entry, looked up): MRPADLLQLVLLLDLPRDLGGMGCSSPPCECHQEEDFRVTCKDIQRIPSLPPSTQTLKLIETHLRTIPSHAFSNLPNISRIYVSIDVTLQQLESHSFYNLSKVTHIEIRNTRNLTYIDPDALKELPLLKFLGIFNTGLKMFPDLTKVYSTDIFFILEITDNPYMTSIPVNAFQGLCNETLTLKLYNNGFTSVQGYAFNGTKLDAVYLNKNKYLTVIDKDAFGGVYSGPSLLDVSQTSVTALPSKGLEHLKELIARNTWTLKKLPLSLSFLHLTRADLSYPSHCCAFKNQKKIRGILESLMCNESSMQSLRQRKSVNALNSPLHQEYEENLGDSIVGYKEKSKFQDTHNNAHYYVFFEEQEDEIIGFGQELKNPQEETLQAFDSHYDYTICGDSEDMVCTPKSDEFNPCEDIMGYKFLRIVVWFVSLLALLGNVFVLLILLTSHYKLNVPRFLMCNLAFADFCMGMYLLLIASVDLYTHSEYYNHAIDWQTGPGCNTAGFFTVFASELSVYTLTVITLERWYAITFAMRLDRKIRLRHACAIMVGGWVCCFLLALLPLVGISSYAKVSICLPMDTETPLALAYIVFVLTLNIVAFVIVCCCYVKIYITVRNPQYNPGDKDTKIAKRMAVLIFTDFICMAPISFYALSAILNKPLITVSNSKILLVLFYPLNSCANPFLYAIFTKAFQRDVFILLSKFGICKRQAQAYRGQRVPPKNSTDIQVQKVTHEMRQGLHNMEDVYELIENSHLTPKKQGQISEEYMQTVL

On to `CCC(COC(=O)c1cc(OC)c(OC)c(OC)c1)(c1ccccc1)N(C)C` (configuration not stated), for which the Potency result in assay [1], in assay [2], in assay [3], in assay [4], in assay [5] and in assay [6] was “inactive” each time.
`C=CCC1([C@H](C)CCC)C(=O)NC(=O)NC1=O`: the Potency result in assay [1], in [2], in assay [3], in assay [4], in assay [7] and in assay [8] was “inactive” each time. Also, the Potency entry in [9], in assay [10], in [11], in assay [13], in assay [5] and in assay [14] was “inactive” in each case. In addition, the Potency entry in assay [6] was “inactive”. Also, the result in assay [12] was inactive.
As to `CN1C[C@H](CNC(=O)OCc2ccccc2)C[C@@H]2c3cccc4c3c(cn4C)C[C@H]21`, the Potency entry in [1], in [2], in assay [3], in assay [4], in assay [7] and in assay [8] was “inactive” each time. The Potency result in [9], in [10], in assay [11], in assay [13] and in [6] was “inactive” in each case. Moreover, the Potency in assay [14] is 21.3 µM (active).
`O=C(CBr)c1ccccc1`: the Potency entry in [1], in assay [2], in [3], in [4], in assay [8] and in assay [13] was “inactive” each time. In addition, the Potency entry in assay [5], in assay [14] and in assay [6] was “inactive” throughout. In addition, the call in [12] was inactive.
For the molecule `C/C=C/C=O`, the Potency entry in assay [1], in [2], in assay [3], in [7], in assay [8] and in [11] was “inactive” in each case. Besides, the Potency result in assay [13], in [5], in assay [14] and in assay [6] was “inactive” in each case. Besides, in [12], the molecule was classed as inactive.
As to `CC(c1ccc(O)cc1)(c1ccc(O)cc1)c1ccc(O)cc1`, the Potency result in assay [1], in assay [2], in assay [3], in assay [7], in assay [16] and in assay [10] was “inactive” in each case. Further, the Potency result in assay [5] and in [6] was “inactive” each time. Further, the Potency was 54.5 µM (active) in assay [15], 54.5 µM (active) in assay [17] and 54.9 µM (active) in [14]. Also, the activity change, positive = activation in assay [18] is -42.4%.
As to `O=C1CN=C(c2ccccc2)c2cc(Cl)ccc2N1CC1CC1`, the Potency entry in assay [1], in assay [2], in assay [3], in assay [4], in assay [8] and in assay [16] was “inactive” in each case. Moreover, the Potency entry in assay [11], in assay [5] and in assay [6] was “inactive” each time. The Potency in assay [15] was 25.5 µM (active); in assay [13] it was 94.2 µM (active); in [17], 51 µM (active). Further, the result in assay [12] was inactive. Further, the activity change, positive = activation in [18] was -41.3%.
Regarding `ClCc1ccccc1`, the Potency result in assay [1], in assay [2], in assay [3], in assay [4], in [7] and in assay [8] was “inactive” throughout. Moreover, the Potency result in assay [9], in [11], in assay [13], in [5], in assay [14] and in assay [6] was “inactive” throughout. Besides, the result in [12] was inactive.
In the case of `O=C1NCN(c2ccccc2)C12CCN(CCCOc1ccc(F)cc1)CC2`, the Potency result in [1], in assay [7], in assay [8], in [15], in assay [16] and in assay [10] was “inactive” each time. The Potency entry in assay [11], in assay [13], in assay [17] and in assay [6] was “inactive” each time. The Potency in assay [2] is 6.68 µM (active); in [3], 3.35 µM (active). Further, the call in assay [12] was inactive. Further, in assay [18], the activity change, positive = activation was -8.92% [at 42.5 µM].
As for `O=C(CBr)OCc1ccccc1`, the Potency result in assay [1], in assay [2], in assay [3], in [4], in assay [7] and in assay [8] was “inactive” in each case. For the same molecule, the Potency result in assay [13], in [5], in assay [14] and in assay [6] was “inactive” throughout. In assay [12], the molecule was classed as inactive.
